DRD3 antagonist: blocks the human D3 dopamine receptor; P35462; 2.5% of 360,000 active; max response, negative = inhibition, %; D3R cells, DiscoveRx beta-arrestin luminescence, antagonist mode; stronger effect = lower value; in the data active means max response below about -50%; inconclusive means no clear call, values can overlap the other calls; further: on the % scale 0 is the no-effect control and ±100 the full control effect
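Cells expressing the human receptor were seeded at 1500 cells/well, incubated overnight at 37 degrees C in 5% CO2, then exposed to library compounds with dopamine controls for 90 minutes at 37 degrees C before luminescent detection.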
DRD3 agonist: activates the human D3 dopamine receptor; 0.58% of 410,000 active; max activation, %; D3R DiscoveRx beta-arrestin cells, luminescence, 90 min; in the data active means max activation above about 30%; further: 0% is about no effect
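Agonist-mode cell screen: cells plated at 1500/well and incubated overnight at 37 °C, then exposed to library compounds for 90 min at 37 °C. Detection reagent was added for 30–60 min at room temperature, and luminescence was read.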
D1 ag: human D1 receptor agonism; activation, % at 2 µM; HEK293 T-REx D1 cells, calcium flux, agonist mode; AID 504660; 1% of 360,000 active; P21728; in the data active means activation above about 30%; further: 0% is about no effect
Target sequence (P21728 whole entry, looked up): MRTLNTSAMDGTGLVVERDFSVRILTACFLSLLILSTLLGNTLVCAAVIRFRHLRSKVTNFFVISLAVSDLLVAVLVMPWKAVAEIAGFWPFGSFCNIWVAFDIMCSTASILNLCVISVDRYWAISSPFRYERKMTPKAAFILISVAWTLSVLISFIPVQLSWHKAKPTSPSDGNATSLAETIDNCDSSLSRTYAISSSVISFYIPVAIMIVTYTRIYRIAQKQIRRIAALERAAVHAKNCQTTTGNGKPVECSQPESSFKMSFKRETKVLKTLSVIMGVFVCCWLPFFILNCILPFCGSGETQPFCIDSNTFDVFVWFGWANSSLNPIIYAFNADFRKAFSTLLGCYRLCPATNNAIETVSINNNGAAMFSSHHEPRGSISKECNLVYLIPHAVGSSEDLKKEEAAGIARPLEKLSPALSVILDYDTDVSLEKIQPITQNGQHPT
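Inducible HEK293 T-REx D1 cells, force-coupled to calcium signalling, were plated at 4000 cells/well with tetracycline and held overnight at 30 C. After no-wash calcium dye loading, compound-evoked calcium rise over 180 s flagged agonists.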
D1 antagonist: human D1 dopamine receptor antagonism; P21728; activity change, negative = inhibition, % at 10 µM; HEK293 TREx D1 cells, calcium flux, dopamine EC80; stronger effect = lower value; 3.2% of 360,000 active; in the data active means activity change below about -30%; further: on the % scale 0 is the no-effect control and ±100 the full control effect
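Calcium flux readout: force-coupled, inducible Hek293 Trex D1 line, cells induced overnight at 30 C with tetracycline, dye-loaded 30–90 min at RT. Antagonism scored against EC80 dopamine challenge given 180 s after compound.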
D1 PAM: human D1 dopamine receptor positive modulation; HEK293 TREx D1 cells, calcium flux, dopamine EC20 potentiation; potentiation, % at 10 µM; 0.036% of 360,000 active; in the data active means potentiation above about 30%; further: 0% is about no effect
* hit, by the source's call; ? = inconclusive; . = not tested or not shown. Compounds with a hit are over-represented: about 6% of the library has one in this group of screens.

SMILES	DRD3 antagonist	DRD3 agonist	D1 ag	D1 antagonist	D1 PAM
COc1ccc(/C=C2\CCC(C3CCCC3)C2=O)cc1Cn1cccn1 (configuration not stated)	-16	5	11	3	0
O=Cc1cc([N+](=O)[O-])ccc1N1CCOCC1	13	0	2	-39*	14
COc1ccc(Cn2nnc(C(=O)Nc3ccc4c(c3)OCCO4)c2N)cc1Br	-22	-1	4	4	-1
c1ccc(CNc2nc(-c3ccccc3)nc3ccccc23)cc1	24	-13	2	-2	7
O=C(Nc1ccc(N2CCCCC2)c(Cl)c1)c1ccc(N2CCOCC2)c([N+](=O)[O-])c1	-13	-6	1	-48*	-8
COc1ccc(-c2noc(CSc3nnc(C)n3-c3ccc(F)cc3)n2)cc1	.	6	4	-29	0
COc1ccc(Nc2nc(NCc3ccco3)nc(N/N=C/c3ccccc3F)n2)cc1	-54*	-7	2	-42*	-6
COC(=O)c1sccc1NC(=O)COc1ccc(C)cc1	-75*	-3	2	3	4
COc1ccc(CCNC(=O)C2CCN(Cc3nc(-c4ccccc4C)oc3C)CC2)cc1OC	?	-35	37*	-40*	-6
Cc1c(C(=O)c2ccc(F)cc2)c2ccccn2c1CCc1ccccn1	11	0	1	-54*	-13
CCOc1ccc(-n2c(-c3ccc(Br)cc3)cc3c2CC(C)(C)CC3=O)cc1	.	-21	5	-1	-1
Cn1c(SCC(=O)c2cc(Cl)c(Cl)s2)nnc1-c1ccco1	11	2	-1	-68*	-1
Cc1ccc(N2C(=O)CSC23C(=O)N(CC(=O)NC2CCCCC2)c2ccccc23)cc1 (configuration not stated)	.	-3	1	0	1
O=C(CN(Cc1ccccc1)C(=O)CCC(=O)Nc1nccs1)NCc1ccc(F)cc1	0	-17	0	-5	-6
O=C(NNC(=O)C1COc2ccccc2O1)c1ccccc1O (configuration not stated)	8	32*	5	2	-6
COc1ccc(NC(=O)NCCN2CCCCC2)cc1	-6	-4	5	-11	-3
CCCOc1ccc(CNC(=O)CCCN2C(=O)CSc3c2c(C)nn3-c2ccccc2)cc1	.	-3	2	-12	-5
Cn1c(=O)n(C/C=C/c2ccccc2)c(=O)c2c1nc1n2CCN1c1ccc(F)cc1	.	13	0	-6	-2
COc1ccc(C)cc1NS(=O)(=O)c1ccc2oc(=O)c3ncn(C)c3c2c1	.	-31	1	-7	-2
CCc1ccc(-n2nc(C)c3c(C)cc(=O)n(Cc4nc(-c5ccccc5)oc4C)c32)cc1	.	2	6	2	3
COc1ccccc1NC(=O)CSC1=Nc2ccccc2C2=NC(Cc3ccccc3)C(=O)N12 (configuration not stated)	.	-15	4	15	3
COc1ccc(CNc2n[nH]c(-c3ccco3)n2)cc1OC	.	3	1	-12	-1
Clc1ccc(OCCCN2CCc3ccccc3C2)c(Br)c1	-105*	-3	0	6	-4
O=C1/C(=C/c2ccccc2)CCCc2ccccc21	-11	-3	2	-11	-3
CCOC(=O)C(NC(=O)CC(C)C)(Nc1sc(C)c(CC)c1C#N)C(F)(F)F (configuration not stated)	7	2	2	-83*	-11
SMILES	DRD3 antagonist	DRD3 agonist	D1 ag	D1 antagonist	D1 PAM
Cc1nnc(NC(=O)CSCc2cc(=O)c3cc(Cl)ccc3[nH]2)s1	.	7	0	-8	-2
CCOc1ccc(CCNCc2c(C(=O)O)n(Cc3ccc(C)cc3)c3cc(OC)ccc23)cc1	.	1	-1	4	-4
O=S(=O)(c1ccc(SCCOc2ccccc2Cl)nc1)N1CCCC1	-29	-6	38*	10	.
CCCOc1ccc(F)cc1-c1cc(C(=O)NC2CCCCC2)[nH]n1	-102*	-19	.	.	.
COc1ccc(-c2cn3c(C)c(C(=O)N4CCc5ccccc5C4)sc3n2)cc1	7	5	4	-31*	-7
CN1C[C@@H]2[C@@H]3C(=O)N(Cc4ccccc4)C(=O)[C@@H]3[C@](C)(C1=O)N2C(=O)c1ccc(F)cc1	21	22	.	.	.
COc1ccccc1CNC(=O)CN(C)S(=O)(=O)c1ccc2c(c1)c(=O)n(C)c(=O)n2C	-2	0	0	-37*	-1
